Most compounds without a hit are left out; they make up all but 5.2% or so of the library.
HEK293 cAMP ctrl: counter-screen for TSHR agonists: cAMP increase in parental HEK293. parental HEK293 CNG cAMP sensor, membrane potential fluorescence. Potency, µM (highest dose often 57.1 µM), most hits filed as activators. 2.5% of 73,000 active. AID 938; further: nearly all actives have a fitted effect of over 55% in size
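Parental HEK 293 cells stably expressing a modified CNG channel (no TSHR) report cAMP rise as membrane depolarization. Membrane potential dye with 100 uM RO 20-1724 was loaded for 60 min at room temperature, then compound added for 30 min; fluorescence read at 590 nm.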
TSHR ag: agonists of human thyroid stimulating hormone receptor | P16473 | HEK293-CNG-TSHR cells (CNG channel as cAMP sensor), membrane potential dye, cAMP | Potency, µM (highest dose often 57.1 µM), usual class: activators | 0.48% of 73,000 active; active means well fitted activation curve with a large enough effect in the main read-out, with a control signal flat, not every such curve was filed as active; inconclusive means small, poorly fitted or top-dose-only effect, or a change in a side signal; inactive means no such curve, though single readings can be large or run the other way; reference of the percent scale not stated here;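 further: the control signal comes from parental cells without the receptor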
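HEK 293 cells stably expressing TSHR and a cAMP-gated CNG channel; parental CNG-only cells as counterscreen. Cells preloaded 60 min with membrane potential dye plus 100 uM RO 20-1724, then compound 30 min; fluorescence read at 590 nm.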
PK Bst: pyruvate kinase (B. stearothermophilus) modulation; purified pyruvate kinase, luminescence ATP production; ribose 5-phosphate activator present at AC10; Potency, µM; 1.2% of 51,000 active; in the data active means potency below about 11 µM; inconclusive means mostly about 12 µM to 25 µM;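 the screen sought inhibitors and activators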
FLuc inh: firefly luciferase inhibition; 2.2% of 72,000 active; Potency, µM (top dose mostly 57.1 µM), most hits filed as inhibitors; purified firefly luciferase, luminescence, 8 min; P08659; further: nearly all actives have a fitted effect of over 40% in size
Target sequence (P08659 whole entry, looked up): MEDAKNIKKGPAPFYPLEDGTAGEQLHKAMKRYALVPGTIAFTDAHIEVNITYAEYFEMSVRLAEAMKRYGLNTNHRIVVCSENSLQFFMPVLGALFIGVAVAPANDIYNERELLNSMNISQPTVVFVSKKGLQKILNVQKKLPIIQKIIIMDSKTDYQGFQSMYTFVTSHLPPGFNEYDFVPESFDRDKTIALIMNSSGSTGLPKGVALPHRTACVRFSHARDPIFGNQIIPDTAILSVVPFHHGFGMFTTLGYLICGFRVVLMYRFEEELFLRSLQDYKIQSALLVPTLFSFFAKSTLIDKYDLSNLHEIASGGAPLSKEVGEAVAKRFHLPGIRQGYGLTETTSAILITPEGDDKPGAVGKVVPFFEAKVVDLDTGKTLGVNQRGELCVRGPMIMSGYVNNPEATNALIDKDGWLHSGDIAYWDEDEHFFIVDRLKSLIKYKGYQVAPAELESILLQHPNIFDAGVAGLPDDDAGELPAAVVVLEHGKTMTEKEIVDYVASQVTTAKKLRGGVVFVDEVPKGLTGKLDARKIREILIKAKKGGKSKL
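Compounds were tested as concentration series (qHTS) against purified P. pyralis luciferase with luciferin and 10 uM ATP in 50 mM imidazole pH 7.2, 50 mM KCl, 7 mM MgCl2, 0.01% Tween 20, 0.05% BSA. Luminescence was read after 8 min at ambient temperature.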
Of the large screens only hits and unclear results are named; the others gave an inactive call. Unless noted, the call rests on the fitted dose curve; in most records, active means well fitted curve in the direction sought with a large enough effect; inconclusive means small, poorly fitted or top-dose-only effect, or another doubt; inactive means no such curve, though single readings can be large; an effect the other way counts as inactive or inconclusive.

O=C(c1cnn2c(C(F)F)cc(C3CC3)nc12)N1CCOCC1	none
CCC(C)(C(=O)NC1CCCC1)N(Cc1ccco1)C(=O)c1ccc2c(c1)OCO2 (stereo unspecified)	HEK293 cAMP ctrl 2.5µM, TSHR ag inconclusive
COc1ccc(-n2nc(C(=O)Nc3ccc4c(c3)OCO4)c3ccccc3c2=O)cc1	HEK293 cAMP ctrl 15.8µM, TSHR ag inconclusive
OCCN1CCN(c2nc(-c3ccccc3)nc3c2oc2ccccc23)CC1	PK Bst 5.97 (no result: TSHR ag)
c1ccc(CCc2nn3c(C4COc5ccccc5O4)nnc3s2)cc1 (stereo unspecified)	HEK293 cAMP ctrl 15.8µM, TSHR ag inconclusive
O=P(OC1CCS(=O)(=O)C1)(c1ccccc1)c1ccccc1 (stereo unspecified)	none
Cc1cc2ccc(C)c(C)c2nc1SCC#N	HEK293 cAMP ctrl 20µM, TSHR ag inconclusive
COc1ccc(C)cc1NC(=O)NCCC1=CCCCC1	none
Cc1ccccc1-n1c(C)nc2ccccc21	TSHR ag 25.1µM (no result: PK Bst)
COc1ccc(CNc2nc(-c3cccnc3)nc3ccccc23)c(OC)c1	HEK293 cAMP ctrl inconclusive, TSHR ag inconclusive (no result: PK Bst)
CC(=O)Nc1cc(NC(=O)CCCC(=O)O)ccc1Cl	none (no result: PK Bst)
Cc1nc(S(=O)(=O)N(C)Cc2ccccc2)c(C#N)c(C)c1Cl	none
Cc1cnc(C(=O)Nc2cccc3ncccc23)cn1	none
C=C(CC1([C@@H](NP(=O)(c2ccccc2)c2ccccc2)[C@H]2C[C@@H]2CCCC)CC1)c1ccccc1	none (no result: PK Bst, FLuc inh)
CCn1c(C)nc2cc(S(=O)(=O)N3CCCCC3)ccc21	none
COC(=O)c1sccc1NS(=O)(=O)c1ccc(OC)cc1	HEK293 cAMP ctrl inconclusive, TSHR ag inconclusive (no result: PK Bst)
CCCc1cc(=O)[nH]c(SCC(=O)c2ccc(S(=O)(=O)N3CCCC3)cc2)n1	none
CCS(=O)(=O)N1CCC(C(=O)NCc2ccc(F)cc2)CC1	none
COc1ccc(-n2nc(C(=O)N3CCN(Cc4ccc5c(c4)OCO5)CC3)c3ccccc3c2=O)cc1	none
CCOCCOC(=O)COc1ccc(N2C(=O)c3ccccc3C2=O)cc1	FLuc inh 16µM (no result: PK Bst)
CCOC(=O)c1c(C)[nH]c(C(C)=O)c1C	none (no result: PK Bst)
CC1(C)Cc2c(sc(NC(=O)c3ccc(Br)o3)c2C#N)CO1	FLuc inh 10µM (no result: HEK293 cAMP ctrl, TSHR ag, PK Bst)
COc1ccc2cc(C(c3nnnn3C(C)(C)C)N3CCc4ccccc4C3)c(=O)[nH]c2c1 (stereo unspecified)	none
Cc1ccnc(NC(=O)Nc2cccc(F)c2)c1	FLuc inh 3.2µM
COC(=O)c1ccc(Cn2cnc3c(cnn3-c3ccc(F)cc3)c2=O)o1	HEK293 cAMP ctrl inconclusive, TSHR ag inconclusive (no result: PK Bst)
Cc1ccc(C)n1-n1c(C)nc2scc(-c3cccs3)c2c1=O	HEK293 cAMP ctrl inconclusive, TSHR ag inconclusive (no result: PK Bst)
CCCC[C@@H]1C[C@H]1C(NC(=O)c1ccccc1)c1ccccc1 (stereo partly specified)	HEK293 cAMP ctrl 12.6µM, TSHR ag inconclusive (no result: PK Bst, FLuc inh)
Cc1ccc(-n2ncc3c(=O)[nH]c(SCC(=O)N4CCCc5ccccc54)nc32)cc1	HEK293 cAMP ctrl 39.8µM, TSHR ag inconclusive
c1ccc2c(N3CCCCC3)nc(N3CCCC3)nc2c1	HEK293 cAMP ctrl 12.6µM, TSHR ag inconclusive
CN1/C(=C\C(=O)COc2ccc3c(c2)OCO3)C(C)(C)c2ccccc21	HEK293 cAMP ctrl 31.6µM, TSHR ag inconclusive
COc1ccc2nc(N3CCCC(C(=O)NCCCN4CCN(C)CC4)C3)sc2c1 (stereo unspecified)	FLuc inh inconclusive
CCCc1cc(C(N)=O)c(NC(=O)c2ccco2)s1	none
CC(C)(C)n1ncc2c(=O)n(CC(=O)N3CCc4ccccc43)cnc21	none
Cc1ccc(Cl)cc1N1CCN(S(=O)(=O)c2ccc3c(c2)OCCO3)CC1	none
Cc1cccc2cc(C(c3nnnn3Cc3ccccc3)N3CCN(C)CC3)c(=O)[nH]c12 (stereo unspecified)	HEK293 cAMP ctrl inconclusive, TSHR ag inconclusive
CCOC(=O)c1cnc2c(C)cccc2c1NCc1ccco1	HEK293 cAMP ctrl 25.1µM, TSHR ag inconclusive (no result: PK Bst)
Cc1c(N=C/C=C2\N(C)c3ccccc3C2(C)C)c(=O)n(-c2ccccc2)n1C	none
CCOC(=O)N1CCN(S(=O)(=O)c2cccc3nsnc23)CC1	none
Cc1cc(C)n2cc(CSCc3ccco3)nc2n1	none
Cc1cccc2nc(CSCc3ccco3)cn12	FLuc inh 25µM (no result: PK Bst)
COC(=O)CC1C(=O)NCCN1C(=O)CSc1nnc(Nc2ccc(OC)cc2)s1 (stereo unspecified)	FLuc inh 15.8µM (no result: PK Bst)
CC1C(O)=C(c2nc3ccccc3[nH]2)C(=N)N1c1ccccc1 (stereo unspecified)	FLuc inh 25.1µM (no result: PK Bst)
CCOC(=O)c1c(C)[nH]c(C(=O)CSc2ccccc2)c1C	FLuc inh 3.98µM
CCOC(=O)c1[nH]c2cc(OC)c(OC)cc2c1NC(=O)C(C)N1CCN(Cc2ccccc2)CC1 (stereo unspecified)	none (no result: HEK293 cAMP ctrl, TSHR ag)
COCCNC(=O)CN1CCC(NC(=O)Nc2ccccc2)CC1	none
O=C(NC1CCCCC1)C(c1ccccc1)N(Cc1ccco1)C(=O)Cn1cnc2ccccc21 (stereo unspecified)	HEK293 cAMP ctrl 20µM, TSHR ag inconclusive
COc1ccc(OC)c(CCNC(=O)CS(=O)(=O)Cc2nc(-c3ccc(C)cc3)oc2C)c1	HEK293 cAMP ctrl inconclusive, TSHR ag inconclusive
CCCCOCCOCCOCc1cc2c(cc1CCC)OCO2	HEK293 cAMP ctrl 32µM, TSHR ag inconclusive (no result: PK Bst, FLuc inh)
O=C(NC1CCCC1)C(c1cccs1)N(Cc1ccco1)C(=O)Cn1nnc(-c2cccs2)n1 (stereo unspecified)	HEK293 cAMP ctrl 20µM, TSHR ag inconclusive
CCN1/C(=C/C(=O)c2ccco2)Sc2ccccc21	FLuc inh 25.1µM
COc1cc(-c2c(C#N)c(N)nc3c2CCCC3)cc(OC)c1OC	none
Cc1ccc(C)c(N2CCN(S(=O)(=O)c3ccc4c(c3)OCCO4)CC2)c1	TSHR ag 25µM
COc1ccccc1-c1cc(-n2ccnc2)ncn1	HEK293 cAMP ctrl 31.6µM, TSHR ag inconclusive (no result: PK Bst)
COc1cccc(OC)c1-c1nnc(-c2cn(C)c3ccccc23)o1	HEK293 cAMP ctrl 20µM, TSHR ag inconclusive
Cc1cc(/C=N/n2cnnc2)c(C)n1-c1ccc(OCc2ccc(F)cc2)cc1	HEK293 cAMP ctrl inconclusive, TSHR ag inconclusive (no result: PK Bst)
CCOc1ccc2[nH]c(=O)c(CN(Cc3cccs3)Cc3nnnn3C(C)(C)CC)cc2c1	HEK293 cAMP ctrl 20µM, TSHR ag inconclusive
CCC(C)(C(=O)NC1CCCCC1)N(Cc1ccco1)C(=O)c1cnccn1 (stereo unspecified)	HEK293 cAMP ctrl 3.2µM, TSHR ag inconclusive
COC1=C(OC)C(=O)c2ccccc2C1=O	none (no result: PK Bst)
CN1/C(=C\C(=O)c2ccco2)C(C)(C)c2ccccc21	HEK293 cAMP ctrl 20µM, TSHR ag inconclusive
Cc1ccnc(N2CCC(C(=O)Nc3ccc4c(c3)OCO4)CC2)n1	none
COc1ccc2[nH]cc(CCNc3nc(-c4cccnc4)nc4ccccc34)c2c1	TSHR ag 3.98µM (no result: PK Bst)
COc1ccc2cc3cc(C(=O)NCCN4CCN(Cc5ccccc5)CC4)oc3nc2c1	HEK293 cAMP ctrl inconclusive, TSHR ag inconclusive, PK Bst inconclusive
O=C(NC1CCCCC1)C(c1ccco1)N(Cc1cccs1)C(=O)Cn1nnc2ccccc21 (stereo unspecified)	HEK293 cAMP ctrl 15.8µM, TSHR ag inconclusive
O=S(=O)(c1cccs1)N1CN(CC2CCCO2)c2nc3ccccc3nc21 (stereo unspecified)	TSHR ag 25.1µM
CCOC(=O)CSc1nc2ccccc2c(=O)n1CC1CCCO1 (stereo unspecified)	HEK293 cAMP ctrl 15.8µM, TSHR ag inconclusive

Source: PubChem
